Test results published in the supplement of paper PMC8975748.
Structures can show the parent of a compound that is named as a salt.

These compounds were tested on Saccharomyces cerevisiae BY4741 SeMeCo community (assay: z-score of subpopulation abundance vs DMSO median, subpopulation auxotrophic for LM; higher = larger share of this subpopulation than in DMSO controls). Settings: 10 µM; 24 h; SM minimal medium; subpopulation (auxotrophy): LM.
Protocol: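 Fluorescent four-plasmid SeMeCo (self-establishing metabolically cooperating S. cerevisiae BY4741 community; plasmids pH-mRuby2, pL-mWasabi, pU-eCFP, pM-TagRFP657) was grown 24 h in minimal SM medium with each Selleck FDA-approved drug at 10 µM in 384-well plates. Cells were fixed and imaged by high-content confocal microscopy. For each auxotrophic subpopulation (and the prototroph), a z-score gives the deviation from the DMSO vehicle-control population median.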

Row | SMILES | z-score of subpopulation abundance
1 | CC(C(=O)O)c1ccc2c(c1)Cc1cccnc1O2 (stereo not given) [Pranoprofen] | -0.7
2 | CN(C)CCn1nnnc1SCC1=C(C(=O)O)N2C(=O)[C@@H](NC(=O)Cc3csc(N)n3)[C@H]2SC1 [Cefotiam hydrochloride] | 1.06
3 | O=C(c1ccc(OCCN2CCCCC2)cc1)c1c(-c2ccc(O)cc2)sc2cc(O)ccc12 [Raloxifene HCl] | 1.33
4 | COc1cc(NC(C)CCCN)c2ncccc2c1 (stereo not given) [Primaquine Diphosphate] | 0.09
5 | C#CCN[C@@H]1CCc2ccccc21 [Rasagiline] | -0.61
6 | CO[C@@]1(NC(=O)CSC[C@@H](N)C(=O)O)C(=O)N2C(C(=O)O)=C(CSc3nnnn3C)CS[C@@H]21 [Cefminox Sodium] | -0.15
7 | CSCC1CN(/N=C/c2ccc([N+](=O)[O-])o2)C(=O)O1 (stereo not given) [Nifuratel] | 3.06
8 | CC(=O)OC1CC2(C)C(CC(O)C3C4(C)CCC(O)C(C)C4CCC32C)C1=C(CCC=C(C)C)C(=O)O (stereo not given) [Fusidine] | 2.09
9 | NC(=O)OCC(COC(N)=O)c1ccccc1 [Felbamate] | -1.27
10 | CC[C@@H]1C(=O)OC[C@@H]1Cc1cncn1C [Pilocarpine HCl] | 0.75
11 | CCN(CC)C(=O)C1(c2ccccc2)CC1CN (stereo not given) [Milnacipran HCl] | 0
12 | CCn1cc(C(=O)O)c(=O)c2cc(F)c(N3CCNCC3)nc21 [Enoxacin Sesquihydrate] | 0
13 | CCC[C@@H]1C[C@@H](C(=O)N[C@@H]([C@H]2O[C@H](SC)[C@H](OP(=O)(O)O)[C@@H](O)[C@H]2O)[C@H](C)Cl)N(C)C1 [Clindamycin Phosphate] | 0.11
14 | C/C(=C\C(=O)OCCCCCCCCC(=O)O)C[C@@H]1OC[C@H](C[C@@H]2O[C@H]2[C@@H](C)[C@H](C)O)[C@@H](O)[C@H]1O [Mupirocin calcium] | -0.21
15 | Nc1nc(/C(=C/CC(=O)O)C(=O)N[C@@H]2C(=O)N3C(C(=O)O)=CCS[C@H]23)cs1 [Ceftibuten dihydrate] | 0.1
16 | C[n+]1ccccc1/C=N/O [Pralidoxime chloride] | 0.17
17 | CNCC[C@H](Oc1cccc2ccccc12)c1cccs1 [Duloxetine] | -0.49
18 | N=C(N)NS(=O)(=O)c1ccc(N)cc1 [Sulfaguanidine] | -0.87
19 | CO/N=C(\C(=O)N[C@@H]1C(=O)N2C(C(=O)O)=C(CSc3nnnn3C)CS[C@H]12)c1csc(N)n1 [Cefmenoxime hydrochloride] | 0.27
20 | Clc1ccc(C(Cn2ccnc2)OCc2c(Cl)cccc2Cl)c(Cl)c1 (stereo not given) [Isoconazole nitrate] | -1.59

Row | SMILES | z-score of subpopulation abundance
21 | CC1(C)S[C@@H]2[C@H](NC(=O)Cc3ccccc3)C(=O)N2[C@H]1C(=O)O [Benzylpenicillin potassium] | 0.02
22 | COc1ccc(CNc2nc(N3CCC[C@H]3CO)ncc2C(=O)NCc2ncccn2)cc1Cl [Avanafil] | -0.5
23 | C[C@@H](CN1CC(=O)NC(=O)C1)N1CC(=O)NC(=O)C1 [Dexrazoxane HCl (ICRF-187, ADR-529)] | -1.65
24 | CC[C@@]1(O)C(=O)OCc2c1cc1n(c2=O)Cc2cc3cc(O)ccc3nc2-1 [Hydroxy Camptothecine] | 3.19
25 | Cc1ccc(S(=O)(=O)NC(=O)NN2CC3CCCC3C2)cc1 (stereo not given) [Gliclazide] | -0.15
26 | CCCCN1CCCC[C@H]1C(=O)Nc1c(C)cccc1C [Levobupivacaine HCl] | -0.55
27 | Nc1ccc2cc3ccc(N)cc3nc2c1 [Proflavine] | -5.35
28 | CCCN1C[C@H](C)[C@@H](O)[C@](C)(O)[C@@H](CC)OC(=O)[C@H](C)[C@@H](O[C@H]2C[C@@](C)(OC)[C@@H](O)[C@H](C)O2)[C@H](C)[C@@H](O[C@@H]2O[C@H](C)C[C@H](N(C)C)[C@H]2O)[C@](C)(O)C[C@H]1C [Gamithromycin] | 0.13
29 | CCCOc1ccc2[nH]c(NC(=O)OC)nc2c1 [Oxibendazole] | 0.57
30 | OC(CCN1CCCCC1)(c1ccccc1)C1CCCCC1 (stereo not given) [Trihexyphenidyl hydrochloride] | -0.29
31 | CCC(C)(Oc1ccc(C2(c3ccc(OC(C)(CC)C(=O)O)cc3)CCCCC2)cc1)C(=O)O (stereo not given) [Clinofibrate] | -1.21
32 | CC1(C)S[C@@H]2[C@H](NC(=O)[C@H](N)c3ccc(O)cc3)C(=O)N2[C@H]1C(=O)O [Amoxicillin] | -0.13
33 | O=C1Cc2cc(CCN3CCN(c4nsc5ccccc45)CC3)c(Cl)cc2N1 [Ziprasidone HCl] | 1.54
34 | COc1cc(N)c(Cl)cc1C(=O)NC1CCN(CCCOc2ccc(F)cc2)CC1OC (stereo not given) [Cisapride hydrate] | -0.23
35 | CN(C)CCC[C@@]1(c2ccc(F)cc2)OCc2cc(C#N)ccc21 [Escitalopram Oxalate] | 0.48
36 | Cc1cc(CC(C)CC(C)(C)C)n(O)c(=O)c1 (stereo not given) [Piroctone Olamine] | 6.65
37 | CN[C@@H]1[C@@H](O[C@H]2O[C@H](CO)[C@@H](N)[C@H](O)[C@H]2O)OC2C[C@@H](N)[C@@H](O[C@H]3[C@H](O)[C@@H](O)[C@H](N)C[C@@H]3N)OC2[C@@H]1O (stereo not given in full) [Apramycin Sulfate] | 0.1
38 | CCn1cc(C(=O)O)c(=O)c2ccc(C)nc21 [Nalidixic acid] | 0.23
39 | OC1(c2ccc(Cl)c(C(F)(F)F)c2)CCN(CCCC(c2ccc(F)cc2)c2ccc(F)cc2)CC1 [Penfluridol] | 2.64
40 | Cc1onc(-c2ccccc2)c1-c1ccc(S(N)(=O)=O)cc1 [Valdecoxib] | 0.09
